Compounds with a hit are over-represented: about 15% of the library has one in this group of screens.
DT40 TDP1 no CPT – qHTS for Inhibitors of human tyrosyl-DNA phosphodiesterase 1 (TDP1): qHTS in cells in absence of CPT | Potency, µM (highest dose often 46.2 µM), most hits filed as inhibitors | AID 686978, 2013 | DT40 Tdp1-/- hTDP1 cells, no CPT, ATP luminescence, 48 h | actives 15% (n = 420,000); also: nearly all actives have a fitted effect of over 55% in size
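Readout: luminescence from CellTiter-Glo after 30 min in the dark at RT. Cells: DT40 Tdp1-/- with stable hTDP1, 400/well. Exposure: compounds alone, ≥48 hr, 37 °C.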
ALOX12 inh – blocks human arachidonate 12S-lipoxygenase. P18054. purified 12hLO, xylenol orange hydroperoxide absorbance. Potency, µM (top dose mostly 108 µM), actives largely listed as inhibitors. actives 1.1% (n = 580,000). AID 1671190
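Purified human 12hLO (150 nM final) in 25 mM Hepes, 0.01% Triton X-100, pH 7.0 was preincubated 15 min at room temperature with compound. Then 40 uM arachidonic acid was added, 30 min. Hydroperoxide was read by Fe-XO absorbance ratio 573/405 nm.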
ELG1 repair inh – blocks ELG1-dependent DNA repair in HEK293T cells | HEK293T ELG1-luciferase reporter, luminescence, 16 h; DNA damage induced by 5-fluorouridine | Potency, µM (highest dose often 46.1 µM), actives largely listed as inhibitors | actives 2.3% (n = 330,000) | AID 504467; also: nearly all actives have a fitted effect of over 55% in size
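Cells (2,000 per well) received 5-fluorouridine plus test compound or DMSO and were incubated 16 hr at 37 °C, 5% CO2. Luciferase activity was read by luminescence 30 min after ONE-Glo addition; signal suppression marked inhibition of damage-induced ELG1 function.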
TDP1 cell CPT – growth inhibition of DT40 Tdp1-/-;hTDP1 cells with camptothecin (screen for TDP1 inhibitors); chicken DT40 Tdp1-/-;hTDP1 cells + 20 nM CPT, ATP luminescence, 48 h; Potency, µM (doses to about 46.2 µM), most hits filed as inhibitors; actives 12% (n = 420,000); AID 686979; also: nearly all actives have a fitted effect of over 55% in size
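Chicken DT40 Tdp1-/- cells complemented with human TDP1, 400 cells/well, exposed to compounds plus 20 nM camptothecin for at least 48 h at 37 C; viability read as ATP content by CellTiter-Glo luminescence.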
VP16 counter – Gal4-VP16 reporter inhibition counter-screen | Drosophila S2 Gal4-VP16 UAS-luciferase, luminescence, 20 h | Potency, µM (titrated, usually from 53.6 µM), usual class: inhibitors | actives 3.5% (n = 310,000) | AID 2546;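 also: Gal4-VP16 expression switched on by copper sulfate through the metallothionein promoter; nearly all actives have a fitted effect of over 50% in size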
RORg inh – inhibitors of mouse ROR gamma transcriptional activity; P51450; Drosophila S2 Gal4-RORgamma UAS-luciferase reporter, 20 h; Potency, µM (doses to about 53.6 µM), hits mostly inhibitors; actives 5.4% (n = 310,000); also: nearly all actives have a fitted effect of over 60% in size
Target sequence (P51450 whole entry, looked up, the tested form may be a part): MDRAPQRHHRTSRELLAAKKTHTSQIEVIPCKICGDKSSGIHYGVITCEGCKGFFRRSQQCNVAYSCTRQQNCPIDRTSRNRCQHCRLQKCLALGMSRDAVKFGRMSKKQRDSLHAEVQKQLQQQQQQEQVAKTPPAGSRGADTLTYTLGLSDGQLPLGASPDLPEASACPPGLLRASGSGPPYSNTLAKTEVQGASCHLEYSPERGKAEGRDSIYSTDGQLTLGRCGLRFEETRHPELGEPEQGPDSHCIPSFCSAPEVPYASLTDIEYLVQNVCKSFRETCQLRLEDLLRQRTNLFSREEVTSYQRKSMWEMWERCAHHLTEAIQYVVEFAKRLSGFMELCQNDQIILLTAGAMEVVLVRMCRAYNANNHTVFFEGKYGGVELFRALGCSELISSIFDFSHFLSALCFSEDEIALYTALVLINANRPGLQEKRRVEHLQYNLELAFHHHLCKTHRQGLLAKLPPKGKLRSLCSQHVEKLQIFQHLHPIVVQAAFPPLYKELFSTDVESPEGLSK
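Using a luciferase readout, inhibitors were identified by reduced reporter activity in Drosophila cells coexpressing a copper-inducible Gal4–ROR gamma fusion and UAS-driven Photinus luciferase, incubated 20 hr after 700 uM copper sulfate.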
A number is an active result; n = inactive; u = inconclusive; x = no result given; [ ] = another dose, or the depositor's remark. Calls follow the shape of the dose curve; as a rule, active = well fitted curve in the direction sought with a large enough effect; inconclusive = small, poorly fitted or top-dose-only effect, or another doubt; inactive = no such curve, though single readings can be large; an effect the other way counts as inactive or inconclusive.

SMILES | DT40 TDP1 no CPT | ALOX12 inh | ELG1 repair inh | TDP1 cell CPT | VP16 counter | RORg inh
CC(=O)Nc1ccc(C=NNc2nnc(NN=Cc3ccc(NC(C)=O)cc3)c3ccccc23)cc1 | 4.1µM | n | x | 2.9µM | x | x
Cn1c(=O)c2c(nc(CN3CCN(c4ccccc4)CC3)n2Cc2ccccc2Cl)n(C)c1=O | 15µM | n | u | u | n | u
CC(=O)Nc1ccc(Oc2ccc(-c3noc(C)n3)cc2)cc1 | n | n | x | n | n | n
COc1cccc(CN2Cc3c(CN(C)Cc4ccccc4)nnn3CCC2=O)c1 | x | n | x | x | x | x
COC(=O)Cc1c(C)c2ccc(OCc3ccccc3Cl)cc2oc1=O | x | n | x | x | x | x
CNC(=O)c1cc(-c2ccc(O)c(F)c2)cc2c1OCCN2Cc1cccnc1 | x | n | x | x | x | x
O=C(Cc1ccccc1)Nc1ccc(Cl)cn1 | n | n | u | n | x | x
Cc1cc(NC(=O)c2cc(-c3ccncc3)nc3ccccc23)ccc1Br | u | n | u | 23.1µM | x | x
O=C(O)CN1C(=O)/C(=C\c2cccc(OCc3ccc(F)cc3)c2)SC1=S | n | 50µM | n | n | n | n
Cc1cc(C)n(-c2nnc(NC(C)(C)C)nn2)n1 | n | n | u | n | n | n
CCOCCOC(=O)c1nc2ccccc2nc1Nc1ccc(Cl)cc1 | x | 10µM | x | x | x | x
COc1ccc(CNCC(=O)Nc2cc(C)nn2-c2nc(C)cc(C)n2)cc1OC | 8.2µM | n | n | 9.2µM | n | n
CCOc1ccccc1NC(=O)c1cc(CC(C)C)oc1C | 23µM | n | n | 23µM | n | u
CC(C)NC(=O)C1CCC(Cn2cnnn2)CC1 (stereo not drawn) | x | n | x | x | x | x
Cc1cc(OCCOCCNCc2ccccc2)ccc1C(C)C | 12µM | u | n | 18µM | n | n[1.91 µM]
CCCCN(CC)C(=O)c1cc2c(=O)n3cccc(C)c3nc2n1C | 16.4µM | n | x | u | x | x
COc1ccc(CNc2nc3ccccc3n2CCN2CCCCC2)cc1 | 20.6µM | u | u | 18.4µM | n | 15.8µM
COCCCNC(=O)c1nc(-c2ccc3[nH]ccc3c2)no1 | x | n | x | x | x | x
Cc1ccc(OCC(=O)Nc2ccc3c(C)cc(=O)oc3c2)cc1C | x | n | x | x | x | x
CCOC(=O)c1c(C(=O)OCC)c(C)n(CCc2ccc(OC)c(OC)c2)c1C | u | n | 14.6µM | 23.1µM | n | n
Cc1cc(=O)n(CC(=O)Nc2cc(Cl)ccc2C)c(N2CCC(C)CC2)n1 | x | n | x | x | x | x
CCn1c(=O)cc(OCC(=O)N2CCN(c3ccc(OC)cc3)CC2)c2ccccc21 | n | n | x | 21µM | x | x
COc1cccc(OCCn2cc(C=O)c3ccccc32)c1 | u | n | n | n | n | n
CCOC(=O)c1c(NC(=O)COC(=O)Cn2cnc3c2c(=O)n(C)c(=O)n3C)sc(C)c1CC | n | n | u | 6.5µM | x | x
CC(=O)Oc1ccc2c(C)c(CCC(=O)NCc3nc(-c4ccccc4)no3)c(=O)oc2c1 | x | n | x | x | x | x
SMILES | DT40 TDP1 no CPT | ALOX12 inh | ELG1 repair inh | TDP1 cell CPT | VP16 counter | RORg inh
Cc1ccc(Cn2c(C3CCN(C(=O)c4ccc5c(c4)OCO5)CC3)n[nH]c2=O)cc1 | x | n | x | x | x | x
CCN1CCc2c(C#N)c(N3CCOCC3)nc(NCc3ccccc3)c2C1 | u | u | u | u | n | n
CCCCOC(=O)c1ccc(NC(=O)c2cc(=O)c3ccc(C)cc3o2)cc1 | x | n | x | x | x | x
CCOc1ccccc1NC(=O)COC(=O)/C=C/c1cccs1 | 18µM | n | u | n | x | x
Cc1ccc(S(=O)(=O)Cc2noc([C@@H]3C[C@@H](O)CN3Cc3cccc(OC(F)(F)F)c3)n2)cc1 | x | n | x | x | x | x
OC1CN=C2CCCc3c2n(c2ccc(Cl)cc32)C1 (stereo not drawn) | n | n | n | n | n | n
CCc1ccc(O)c(N=Cc2cccc(C)c2O)c1 | 21µM | u | n | 21µM | u | 11µM
O=C(OCc1ccccc1)c1cccnc1Cl | n | n | n | n | n | n
O=C(NC(=S)Nc1ccc(Cl)c(C(=O)O)c1)c1ccco1 | n | u | n | n | n | n
Cc1ccc(-c2cc(-c3ccc(C)o3)nc(N)c2C#N)cc1 | u | 1µM | u | 14.6µM | u | u
CC1(c2cccc(Br)c2)NC(=O)N(CC(=O)Nc2ccc(F)cc2)C1=O (stereo not drawn) | u | n | n | n | n | n
CCCCSc1nnc(COc2ccc(Cl)cc2)n1C | x | n | x | x | x | x
c1ccc2sc(N3CCCCC3)nc2c1 | n | n | x | n | x | x
COc1ccccc1/C=C/C(=O)OCC(=O)Nc1cc(C(F)(F)F)ccc1N1CCOCC1 | 2.59µM | n | u | 4.11µM | n | u
O=C(CCC[C@@H]1[C@H]2CCCN3CCC[C@@H](CN1C(=O)Nc1ccccc1)[C@@H]23)Nc1ccccc1 | x | n | x | x | x | x
COC(=O)c1cc(NC(=O)CN(c2cccc(OC)c2)S(=O)(=O)c2ccccc2)ccc1Cl | 16.4µM | n | u | u | n | n
CC1CCc2nc3ccccc3c(C(=O)OCC(=O)N3CCc4ccccc43)c2C1 (stereo not drawn) | 5.8µM | n | 18.4µM | 8.2µM | n | n
O=C(Nc1ccccc1)c1cccc(N2C(=O)C3C4C=CC(C5CC45)C3C2=O)c1 (stereo not drawn) | u | n | u | n | n | n
NC(=O)C1CCN(c2ccc3c(c2)S(=O)(=O)c2ccccc2C3=O)CC1 | n | n | x | u | x | x
Cc1cccc2sc(N(CCN(C)C)C(=O)C3CCN(S(=O)(=O)c4cccs4)CC3)nc12 | 18.4µM | u | n | u | x | x
Cc1cccc2c(Nc3ccc4c(c3)OCO4)nc(CN3CCC(N4CCCCC4)CC3)nc12 | 21µM | n | x | 15µM | x | x
COc1cc(-c2nnc(-c3ccc(N4CCOCC4)cc3)o2)cc(OC)c1OC | 5.8µM | n | n | 6.51µM | n | n
CC(=O)N1CCc2nc3sc(C(=O)c4ccc(F)cc4)c(N)c3c(C(F)(F)F)c2C1 | 20.6µM | n | x | u | x | x
Cc1ccc(C(=O)CC(=O)c2ccc(C)cc2)cc1 | x | n | x | x | x | x
Cc1ccc(-c2cc(NC=O)c3ncc(-c4cccc(C(=O)N(C)C)c4)n3c2)cc1 | u | n | x | u | x | x
